Test systems include HCT-15 colon; HT29 colon; SNB-75 CNS; SNB-19 CNS; U251 CNS; PC-3 prostate; SK-MEL-5 melanoma; UACC-62 melanoma; SK-MEL-28 melanoma.
Experiment in all cases: NCI-60 one-dose screen, 48 h (100 = growth as untreated, 0 = no growth, -100 = all killed)
What all share (details): 10 µM unless noted

These results are taken from PubChem BioAssay (NCI).

The panel holds about 83,000 compounds, 20% with a hit somewhere; the sample as a whole holds those more often.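 How to read the values: 0–100, growth inhibition (40 = 60% inhibited); 0, no net growth; -100 to 0, cell death (-40 = 40% of starting cells died; -100 = all dead).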 A number with no mark means an inactive call. The source made the active and inactive calls. How the source made its calls: active means growth percent below 10; inactive means the rest.

Take `N#C/C(=C\c1ccc(-c2ccc(Br)cc2)o1)c1nc(-c2ccco2)cs1`: the growth was 80.1% with HCT-15 colon; 99.5% in the experiment with HT29 colon; 78.9% in the experiment with SNB-75 CNS; 92.7% in the experiment on SNB-19 CNS; 93.9% in the experiment with U251 CNS; 91.5% in the experiment on PC-3 prostate. The growth in the experiment with SK-MEL-5 melanoma is 85%; in the experiment on UACC-62 melanoma, 81%; with SK-MEL-28 melanoma it was 100%.

Turning to `COc1ccc(-c2nc3ccccn3c2-c2nc3ccc(Cl)cc3[nH]2)cc1`, the growth in the experiment with HCT-15 colon was 89.1%; in the experiment on HT29 colon, 83.7%; with SNB-75 CNS, 67.5%; with SNB-19 CNS it was 96.2%; in the experiment with U251 CNS, 92.9%; in the experiment on PC-3 prostate, 57.5%. Besides, the growth with SK-MEL-5 melanoma was 83%; with UACC-62 melanoma it was 86.3%; in the experiment on SK-MEL-28 melanoma, 101%.

For `O=C(/C=C/c1cccc2ccccc12)Nc1ncc(Cc2ccccc2)s1`, the growth in the experiment with HCT-15 colon was 12.2%; with HT29 colon, 14.1%; with SNB-75 CNS, -17.2% (active); in the experiment with SNB-19 CNS, 9.85% (active); in the experiment with U251 CNS it was 1.44% (active); in the experiment on PC-3 prostate, 30.3%. Besides, the growth with SK-MEL-5 melanoma was 10.6%; in the experiment on UACC-62 melanoma, 15.9%; in the experiment on SK-MEL-28 melanoma it was 44.1%.

Take `CC(=O)Cc1nsc(NC(=O)c2ccoc2COc2ccccc2)n1`: the growth is 105% with HCT-15 colon; 107% in the experiment on HT29 colon; 99.4% in the experiment with SNB-75 CNS; 93.6% in the experiment on SNB-19 CNS; 96.5% in the experiment on U251 CNS; 89.9% with PC-3 prostate. Further, the growth with SK-MEL-5 melanoma was 101%; in the experiment on UACC-62 melanoma, 93%; in the experiment with SK-MEL-28 melanoma, 103%.

Regarding `NC1(N)C=CC2=C(C=C1)C1(N)C3=C(C=CC(N)(N)C=C3)N2C2(N)C3=C(C=CC(N)(N)C=C3)N1C1=C2C=CC(N)(N)C=C1`, the growth in the experiment on HCT-15 colon is 94.7%; with HT29 colon it was 94.4%; in the experiment with SNB-75 CNS, 93.9%; with SNB-19 CNS, 101%; in the experiment with U251 CNS, 83.3%; in the experiment on PC-3 prostate it was 72.2%. Besides, the values for the growth with SK-MEL-5 melanoma, in the experiment on UACC-62 melanoma and in the experiment on SK-MEL-28 melanoma were 75%, 81.5% and 99.1%, respectively.

For the molecule `CC[C@H](CC[C@@H](C)[C@H]1CC[C@H]2[C@@H]3/C(=C/c4cccnc4)C(=O)C4=CC(=O)CC[C@]4(C)[C@H]3CC[C@]12C)C(C)C`, the growth was 78.9% in the experiment on HCT-15 colon; 81.4% in the experiment on HT29 colon; 110% in the experiment with SNB-75 CNS; 88.6% in the experiment with SNB-19 CNS; 0.689% (active) in the experiment with U251 CNS; 66.7% with PC-3 prostate. The growth in the experiment on SK-MEL-5 melanoma is 79.8%; in the experiment with UACC-62 melanoma, 76.6%; in the experiment with SK-MEL-28 melanoma, 75.7%.

For `C=C(C)[C@@H]1CC[C@]2(C(=O)O)CC[C@]3(C)[C@H](CC[C@@H]4[C@@]5(C)C/C(=C/c6cccc(I)c6)C(=O)C(C)(C)[C@@H]5CC[C@]43C)[C@@H]12`, the growth in the experiment on HCT-15 colon is 19.4%; in the experiment with HT29 colon it was 9.1% (active); in the experiment on SNB-75 CNS, -36.5% (active); with SNB-19 CNS, 38%; with U251 CNS, 18.4%; in the experiment with PC-3 prostate, 15.5%. The figures for the growth in the experiment with SK-MEL-5 melanoma, with UACC-62 melanoma and in the experiment with SK-MEL-28 melanoma were 13.9%, 30.9% and 75.4%, respectively.

`CC(=O)c1c(C)[nH]c(-c2nc3ccc(N4CCN(C)CC4)cc3[nH]2)c1-c1ccc(N(C)C)cc1`: the growth is 4.03% (active) in the experiment on HCT-15 colon; 9.08% (active) in the experiment with HT29 colon; -9.22% (active) in the experiment with SNB-75 CNS; 42.4% in the experiment with SNB-19 CNS; 51% with U251 CNS; 42% in the experiment with PC-3 prostate. The figures for the growth with SK-MEL-5 melanoma, in the experiment on UACC-62 melanoma and in the experiment with SK-MEL-28 melanoma were 2.25% (active), 21.1% and 45.8%, respectively.

On to `Cc1ccc2c(c1)c(-c1nc(-c3c[nH]c4ncccc34)cs1)cn2C`, for which the growth in the experiment with HCT-15 colon was 86.5%; in the experiment on HT29 colon it was 69%; in the experiment with SNB-75 CNS it was 91.2%; with SNB-19 CNS it was 107%; in the experiment on U251 CNS it was 98.6%; with PC-3 prostate it was 85.7%. For the same molecule, the figures for the growth in the experiment with SK-MEL-5 melanoma, in the experiment with UACC-62 melanoma and in the experiment on SK-MEL-28 melanoma were 98.8%, 94.5% and 109%, respectively.

As to `C#CCn1c(C)cc(C)c(C#N)c1=O`, the growth with HCT-15 colon was 105%; in the experiment on HT29 colon it was 120%; with SNB-75 CNS it was 103%; in the experiment on SNB-19 CNS, 95.4%; in the experiment with U251 CNS it was 100%; in the experiment with PC-3 prostate, 104%. In addition, the growth is 104% with SK-MEL-5 melanoma, 99% in the experiment on UACC-62 melanoma and 109% in the experiment with SK-MEL-28 melanoma.

As to `COc1ccc2c(c1)C(Br)=C(CCO)C2c1ccccc1` (stereo unspecified), the growth with HCT-15 colon is 87.6%; in the experiment with HT29 colon, 41.8%; in the experiment with SNB-75 CNS, 57%; in the experiment with SNB-19 CNS, 57.7%; in the experiment on U251 CNS, 55.8%; in the experiment with PC-3 prostate, 54.5%. Also, the growth with SK-MEL-5 melanoma is 96.5%; in the experiment on UACC-62 melanoma, 60%; with SK-MEL-28 melanoma, 69.5%.

For `CCN1CCN(C(=O)[C@@]2(C)CC[C@]3(C)CC[C@]4(C)C(=CC(=O)[C@@H]5[C@@]6(C)CC[C@H](OCCC#N)C(C)(C)[C@@H]6CC[C@]54C)[C@@H]3C2)CC1`, the growth in the experiment on HCT-15 colon was 69.5%; in the experiment on HT29 colon, 42.6%; in the experiment on SNB-75 CNS it was 59.9%; in the experiment with SNB-19 CNS, 103%; with U251 CNS, 64.2%; in the experiment on PC-3 prostate it was 72.1%. Moreover, the figures for the growth in the experiment on SK-MEL-5 melanoma, in the experiment with UACC-62 melanoma and with SK-MEL-28 melanoma were 90.2%, 87.1% and 67.7%, respectively.

As to `COc1ccc2nc(-c3c(-c4ccccc4)nc4ncccn34)[nH]c2c1`, the growth in the experiment on HCT-15 colon is 96.5%; in the experiment on HT29 colon, 94.1%; with SNB-75 CNS, 78.1%; in the experiment on SNB-19 CNS, 101%; in the experiment on U251 CNS, 99.5%; in the experiment with PC-3 prostate, 97.3%. The growth in the experiment on SK-MEL-5 melanoma is 95.6%; in the experiment on UACC-62 melanoma, 95.3%; in the experiment with SK-MEL-28 melanoma, 91.5%.

On to `Cc1ccc(/C=C(\C#N)c2cc3ccccc3n2C)cc1`, for which the growth with HCT-15 colon was 10.3%; with HT29 colon, 17.1%; in the experiment with SNB-75 CNS it was 19.4%; with SNB-19 CNS, 29.3%; in the experiment on U251 CNS it was 30.9%; in the experiment on PC-3 prostate it was 36.1%. The growth was 23% in the experiment on SK-MEL-5 melanoma, 20% in the experiment on UACC-62 melanoma and 65.4% in the experiment with SK-MEL-28 melanoma.

`Cn1cc(-c2nc(-c3c[nH]c4ncccc34)cs2)c2cc(Cl)ccc21`: the growth with HCT-15 colon was 31.2%; with HT29 colon, 38.5%; with SNB-75 CNS, 63.6%; with SNB-19 CNS it was 74.4%; with U251 CNS, 40%; in the experiment with PC-3 prostate, 42.4%. For the same molecule, the growth in the experiment with SK-MEL-5 melanoma was 83.3%; in the experiment with UACC-62 melanoma, 64.3%; in the experiment on SK-MEL-28 melanoma, 80.1%.

As for `CC(=O)O[C@H]1CC[C@@]2(C)C(=CC[C@@H]3[C@@H]2CC[C@]2(C)C(=O)N(O)C(=O)C[C@@H]32)C1`, the growth is 58.9% in the experiment with HCT-15 colon; 89.2% in the experiment with HT29 colon; 75.8% in the experiment with SNB-75 CNS; 95.5% in the experiment with SNB-19 CNS; 69.3% in the experiment with U251 CNS; 75.7% in the experiment with PC-3 prostate. In addition, the growth in the experiment on SK-MEL-5 melanoma is 98.4%; with UACC-62 melanoma, 100%; in the experiment with SK-MEL-28 melanoma, 89.6%.

In the case of `CN(C)c1cccc2[nH]c(-c3[nH]ncc3Nc3ccnc(N)n3)nc12`, the growth is -17.1% (active) with HCT-15 colon; 0.0531% (active) with HT29 colon; -68.7% (active) in the experiment on SNB-75 CNS; -3.76% (active) in the experiment with SNB-19 CNS; -50.1% (active) in the experiment on U251 CNS; 5.95% (active) in the experiment on PC-3 prostate. Moreover, the results for the growth in the experiment on SK-MEL-5 melanoma, with UACC-62 melanoma and in the experiment on SK-MEL-28 melanoma were -98.9% (active), -85.1% (active) and -57.3% (active), respectively.

Turning to `Cn1cc(-c2nc(-c3cn(C)c4ncccc34)cs2)c2cc(F)ccc21`, the growth in the experiment with HCT-15 colon is 21.3%; with HT29 colon it was 8.87% (active); with SNB-75 CNS, 29.1%; in the experiment on SNB-19 CNS, 46.4%; in the experiment on U251 CNS, 31.8%; in the experiment with PC-3 prostate, 47.1%. Further, the growth with SK-MEL-5 melanoma is 24.7%; in the experiment on UACC-62 melanoma it was 41.7%; with SK-MEL-28 melanoma, 50.9%.

In the case of `C=C(C)[C@@H]1CC[C@]2(CN)CC[C@]3(C)[C@H](CC[C@@H]4[C@@](C)(CCCN)[C@H](C(=C)C)CC[C@]43C)[C@@H]12`, the growth in the experiment on HCT-15 colon was 62.8%; in the experiment on HT29 colon it was 17.9%; in the experiment on SNB-75 CNS it was 79.8%; with SNB-19 CNS, 89.5%; with U251 CNS it was 74%; in the experiment with PC-3 prostate it was 71.5%. Moreover, the growth in the experiment with SK-MEL-5 melanoma was 88.3%; in the experiment with UACC-62 melanoma, 100%; in the experiment on SK-MEL-28 melanoma it was 100%.
